Results on 46 compounds are retold here after PubChem BioAssay AID1049 (The Scripps Research Institute Molecular Screening Center, 2008).

Molecules are shown by their SMILES. Among all 200,000 compounds or so, about 780 (0.39%) were called active. This excerpt belongs to a sample that is enriched for actives. A number with no mark means an inactive call. Cut-off read from the data, not from the text of the source: active = TR-FRET ratio above about 2000; inactive = the rest.

This assay is described as follows: TR-FRET signal artefacts, primary screen, artefact control for PPARgamma SRC-2 agonist project, biochemical (AID 1049). The conditions noted are these: TR-FRET artefact counter-screen; at 8 µM; active compounds read high.
As for `CCN(CC)C(=O)C(=O)Nc1cccc(Br)c1`, the TR-FRET ratio is 1590. With `COc1ccccc1C1/C(=C(/O)c2ccc(C)cc2)C(=O)C(=O)N1Cc1ccco1` (stereo unspecified) the figure was 1510; with `N#Cc1c2c(c(-c3ccccc3)[nH]c1=O)CCCC2`, 1620; with `COCC(=O)Nc1nnc(COc2ccccc2)s1`, 1270. As to `O=C(O)Cc1sc(-c2ccccc2)nc1-c1cccs1`, the TR-FRET ratio is 2400 (active). For the compound `Cc1ccccc1N1C(=O)C(Oc2ccc(Cl)cc2)C1CNCC1CCCO1` (stereo unspecified), the TR-FRET ratio was 1310. As to `Cc1cccc(N2CCN(C(=O)c3cccc(S(=O)(=O)N4CCc5ccccc5C4)c3)CC2C)c1` (stereo unspecified), the TR-FRET ratio is 1420. Then `Cc1cc(C)c(NC(=O)CS(=O)CC(=O)Nc2cccnc2)c(C)c1` (stereo unspecified), with 1340; and `CCC1CO/C(=C(\C(=C(Cl)Cl)N2CCOCC2)[N+](=O)[O-])N1` (stereo unspecified), with 1690. With `COc1ccc(/C=N/Nc2ncnc3sc4c(c23)CCCC4)cc1O` the figure was 1360.

On to `Cc1cc(C)c(NC(=O)c2oc3ccccc3c2COc2ccccc2)c(C)c1`, for which the TR-FRET ratio is 1540. Then `O=C(/C=C/c1ccccc1[N+](=O)[O-])OC1CCCCC1=O` (stereo unspecified), with 1570; and `CC(C(=O)N1CCOCC1)N1c2cccc3cccc(c23)S1(=O)=O` (stereo unspecified), with 2090 (active).

As to `CC1(C)CC(=O)C/C(=N\NC(=O)c2cccs2)C1`, the TR-FRET ratio is 1760. With `O=C(CSc1nnc(SCc2ccc(Cl)cc2)s1)N/N=C/c1ccccc1Cl` the figure was 1600; with `Cc1cccc(OCc2ccc(C(=O)Nc3ccc(F)cc3)cc2)c1`, 1560; with `O=C(NCc1ccco1)c1cc2sccc2n1Cc1ccc(F)cc1`, 1520. Then `CCN(CCCNC(=O)CSc1cc(=O)n(C)c2cc(Cl)ccc12)Cc1ccccc1`, with 2600 (active); and `Cc1cccc(-c2ncc(CN3CCC(CO)(CCCc4ccccc4)CC3)cn2)c1`, with 1690. Then `Cc1c(Cc2ccccc2)c(=O)oc2cc(OCC(N)=O)ccc12`, with 1400; and `CCOC(=O)N/N=C/c1cccnc1`, with 1680. `O=C(O)Cc1sc(-c2ccc(C(=O)O)cc2)nc1-c1ccccc1`: the TR-FRET ratio was 1800. With `COc1cc(NC(=O)COC(=O)CSc2ccc3ccccc3c2)c(C)cc1[N+](=O)[O-]` the figure was 1450; with `Cc1ccc(S(=O)(=O)N2CCOCC2)cc1NC(=O)CSc1nnc(N)s1`, 1520; with `Cc1ccc(-c2nc(C)sc2CC(=O)O)cc1`, 1600.

As for `N#Cc1ccc(-c2ccc(Cl)cc2)nc1Oc1ccc(F)cc1`, the TR-FRET ratio is 5180 (active). As for `CCN(CC)S(=O)(=O)c1cccc(-c2n[nH]c(=S)n2/N=C/c2ccc(C(=O)OC)cc2)c1`, the TR-FRET ratio was 1510.

Consider `Cc1ccc(CN(Cc2cccnc2)C(=S)Nc2cccc(Cl)c2C)cc1`, for which the TR-FRET ratio is 1420. `COc1cccc(NC(=O)c2ccc3c(SCC(=O)O)c4c(nc3c2)CCCC4)c1`: the TR-FRET ratio was 1460.

For `CN(C)C(=O)c1ccc2c(c1)C1C3CCC(C3)C1C(c1ccccc1)N2` (stereo unspecified), the TR-FRET ratio is 1630. With `O=C(c1ccc2ccccc2n1)N1CCN(c2ccccc2Cl)CC1` the figure was 1700. On to `COC(=O)C(C)NC(=O)COc1ccc2ccccc2c1` (stereo unspecified), for which the TR-FRET ratio was 1440. With `NC(=O)CSc1oc(-c2cccs2)nc1S(=O)(=O)c1ccccc1` the figure was 2010 (active); with `Cc1cccc2cc(C#N)c(N3CCCC3)nc12`, 1510. With `Cc1ccc(N2C(=O)C(NC(=O)c3c(F)cccc3F)(C(F)(F)F)C3=C2CC(C)(C)CC3=O)cc1` (stereo unspecified) the figure was 1460.

Regarding `CCOc1ccc(C(=O)Nc2cccc(-c3ccc4nncn4n3)c2)cc1`, the TR-FRET ratio was 1400. With `Cc1cccc2cc(CN(Cc3cccs3)C(c3nnnn3C3CCCC3)C(C)C)c(=O)[nH]c12` (stereo unspecified) the figure was 1580.

Turning to `Cc1cc(C)c2nc(N3CCCC3)c(C#N)cc2c1`, the TR-FRET ratio was 1740. Then `COc1cc(SC#N)ccc1N=Cc1c(C)[nH]n(-c2ccc(C)cc2)c1=O`, with 1980 (active); and `Cc1cc(OCC(=O)NC2CCN(C)CC2)ccc1[N+](=O)[O-]`, with 1540. With `Cc1ccccc1N1CCN(CCCOc2ccc3c(C)cc(=O)oc3c2)CC1` the figure was 1510; with `CCOC(=O)c1ccc[n+](CC(=O)Nc2ccccc2OC(F)F)c1`, 1350. With `O=C(c1ccccc1Cl)N(Cc1ccccc1F)N1C(=O)CCCC1=O` the figure was 1650.

As to `COc1ccc(-n2c(O)c(C=NCC(c3ccco3)N3CCCC3)c3ccccc3c2=O)cc1OC` (stereo unspecified), the TR-FRET ratio is 1590. Regarding `COC(=O)[C@@H]1CC[C@H](C)[C@@H](c2ccc(C)cc2)N1C(=O)c1ccc(/C=N/O[C@H](C)c2cn([C@@H]3COC[C@H]3O)nn2)cc1`, the TR-FRET ratio is 1550. With `COc1cc(/C=C/C(=O)OCC(=O)NC(=O)NCc2ccccc2)ccc1OCC#N` the figure was 1430.
